# Measured values: PubChem BioAssay (NCATS)
# Results filed as inconclusive are left out. Entries that show only a call come without a potency. The source made the active and inactive calls. The call rests on the fitted dose curve; in most records, active means well fitted inhibition curve with a large enough effect; inconclusive means small, poorly fitted or top-dose-only effect; inactive means flat fitted curve, though single readings scatter.
# Legend:
# Test in all cases: qHTS profiling for inhibitors of Plasmodium falciparum proliferation (AID 504749); further: nearly all actives have a fitted effect of over 60% in size
# Conditions in all cases: P. falciparum in erythrocytes, SYBR Green DNA, 72 h; series mostly up to 28.7 µM
# [1] = test system: JCK
# Summary of the method: (§1)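 Quantitative HTS: compounds pinned into medium, infected erythrocytes added (0.3% parasitemia, 2.5% hematocrit), 72 h culture at 37 C under 5% CO2. Saponin/Triton lysis with SYBR Green I, overnight RT, then fluorescence read.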
# [2] = test system: P94_40
# Summary of the method: as §1
# [3] = test system: PC26
# Summary of the method: as §1
# [4] = test system: PC49
# Summary of the method: as §1
# [5] = test system: TAB109
# Summary of the method: as §1
# [6] = test system: N140
# Summary of the method: as §1
# [7] = test system: PAD
# Summary of the method: as §1
# [8] = test system: SC27B
# Summary of the method: as §1
# [9] = test system: P93_24
# Summary of the method: as §1
# [10] = test system: PC15
# Summary of the method: as §1
# Potency means the concentration at half of the fitted maximal effect.
structure (smiles),measurement,setting,value
CC(C)(Cc1c[nH]c2ccccc12)NCC(O)COc1ccccc1C#N (stereo unspecified),Potency,[1],inactive
same,Potency,[2],11.2 µM (active)
same,Potency,[3],inactive
same,Potency,[4],inactive
same,Potency,[5],10 µM (active)
CCN(CC)CCOC(=O)C1(c2ccccc2)CCCC1,Potency,[6],inactive
same,Potency,[2],inactive
same,Potency,[7],inactive
same,Potency,[3],inactive
same,Potency,[8],inactive
same,Potency,[5],inactive
NCc1ccccc1Sc1ccccc1CO,Potency,[1],inactive
same,Potency,[4],inactive
same,Potency,[8],inactive
CNCCCCOc1ccccc1Cc1ccccc1,Potency,[4],5.01 µM (active)
same,Potency,[5],4.47 µM (active)
CCCCCN=C(N)N/N=C/c1c[nH]c2ccc(OC)cc12,Potency,[6],4.47 µM (active)
same,Potency,[9],3.16 µM (active)
same,Potency,[2],2.82 µM (active)
same,Potency,[7],6.31 µM (active)
same,Potency,[10],5.62 µM (active)
same,Potency,[3],12 µM (active)
same,Potency,[8],12.6 µM (active)
same,Potency,[5],4.47 µM (active)
CN(C)CCN1C(=O)c2ccccc2N(C)c2ccccc21,Potency,[1],inactive
same,Potency,[7],inactive
same,Potency,[10],inactive
CN(CCCN1c2ccccc2CCc2ccccc21)CC(=O)c1ccc(Cl)cc1,Potency,[6],7.94 µM (active)
same,Potency,[9],11.2 µM (active)
same,Potency,[2],8.91 µM (active)
same,Potency,[7],12.6 µM (active)
same,Potency,[10],10 µM (active)
same,Potency,[8],10 µM (active)
same,Potency,[5],7.94 µM (active)
COc1cc([C@H]2Oc3cc([C@H]4Oc5cc(O)cc(O)c5C(=O)[C@@H]4O)ccc3O[C@@H]2CO)ccc1O,Potency,[1],inactive
same,Potency,[4],inactive
same,Potency,[5],inactive
CO[C@]12C[C@@H](COC(=O)c3cncc(Br)c3)CN(C)[C@@H]1Cc1cn(C)c3cccc2c13,Potency,[1],inactive
same,Potency,[4],inactive
same,Potency,[8],inactive
CC(C)NCC(O)c1ccc2ccccc2c1 (stereo unspecified),Potency,[6],4.47 µM (active)
same,Potency,[9],8.91 µM (active)
same,Potency,[2],5.01 µM (active)
same,Potency,[7],3.98 µM (active)
same,Potency,[10],7.94 µM (active)
same,Potency,[3],7.57 µM (active)
same,Potency,[8],8.91 µM (active)
same,Potency,[5],8.91 µM (active)
NC(N)=NN=C(/C=C/c1ccc([N+](=O)[O-])o1)/C=C/c1ccc([N+](=O)[O-])o1,Potency,[6],10 µM (active)
same,Potency,[9],12.6 µM (active)
same,Potency,[7],10 µM (active)
same,Potency,[4],11.2 µM (active)
same,Potency,[5],7.08 µM (active)
O=C(O)CCc1nc2ccccc2[nH]1,Potency,[10],inactive
same,Potency,[4],0.01 µM (active)
same,Potency,[5],inactive
CCCN(CCc1cccs1)[C@H]1CCc2c(O)cccc2C1,Potency,[6],3.16 µM (active)
same,Potency,[9],6.31 µM (active)
same,Potency,[2],4.47 µM (active)
same,Potency,[7],3.16 µM (active)
same,Potency,[10],6.31 µM (active)
same,Potency,[3],6.75 µM (active)
same,Potency,[4],11.2 µM (active)
same,Potency,[8],4.47 µM (active)
same,Potency,[5],7.08 µM (active)
COc1cc(O)c(C(=O)c2ccccc2)cc1S(=O)(=O)O,Potency,[1],inactive
same,Potency,[4],inactive
same,Potency,[8],inactive
CC1CCc2c(N3CCC(O)CC3)c(F)cc3c(=O)c(C(=O)O)cn1c23 (stereo unspecified),Potency,[1],inactive
same,Potency,[7],inactive
same,Potency,[10],inactive
same,Potency,[3],inactive
same,Potency,[4],inactive
N/C(=N\N=C\c1ccc(Cl)cc1)N/N=C/c1ccc(Cl)cc1,Potency,[3],inactive
same,Potency,[4],inactive
same,Potency,[8],12.6 µM (active)
same,Potency,[5],6.31 µM (active)
CN(C)CCOC(c1ccc(Cl)cc1)c1ccccn1 (stereo unspecified),Potency,[7],inactive
same,Potency,[3],inactive
Cc1cc2c(OCC(CNC(C)(C)C)OC(=O)c3ccccc3)cccc2[nH]1 (stereo unspecified),Potency,[1],inactive
same,Potency,[7],inactive
same,Potency,[10],inactive
same,Potency,[3],inactive
same,Potency,[4],inactive
same,Potency,[8],inactive
CN1CCC(OC(c2ccccc2)c2ccccc2)CC1,Potency,[1],inactive
same,Potency,[7],inactive
same,Potency,[8],inactive
Cc1cc(CC(=O)O)c(C)n1-c1ccc(Cl)cc1,Potency,[1],inactive
same,Potency,[10],inactive
same,Potency,[5],inactive
O=S(c1cc(Cl)cc(Cl)c1O)c1cc(Cl)cc(Cl)c1O,Potency,[10],inactive
same,Potency,[4],0.398 µM (active)
COc1ccc(C(=O)c2ccccc2O)c(O)c1,Potency,[9],inactive
same,Potency,[10],inactive
same,Potency,[4],inactive
same,Potency,[5],inactive
CC(C)(C)NC[C@H](O)COc1nsnc1N1CCOCC1,Potency,[6],3.98 µM (active)
same,Potency,[9],3.55 µM (active)
same,Potency,[2],3.16 µM (active)
same,Potency,[7],6.31 µM (active)
same,Potency,[10],2.24 µM (active)
same,Potency,[3],12 µM (active)
same,Potency,[8],12.6 µM (active)
same,Potency,[5],5.01 µM (active)
Oc1ccc(Cl)cc1Cc1cc(Cl)ccc1O,Potency,[6],11.2 µM (active)
same,Potency,[9],inactive
same,Potency,[4],inactive
COc1ccc(C(Cl)=C(c2ccc(OC)cc2)c2ccc(OC)cc2)cc1,Potency,[6],15.8 µM (active)
same,Potency,[2],11.2 µM (active)
same,Potency,[10],inactive
same,Potency,[3],inactive
same,Potency,[5],3.55 µM (active)
CN1CCN(C2=Nc3cc(F)ccc3Cc3ccccc32)CC1,Potency,[1],inactive
same,Potency,[10],inactive
same,Potency,[3],inactive
same,Potency,[4],inactive
same,Potency,[5],inactive
CN1CCc2cccc3c2[C@H]1Cc1ccc(O)c(O)c1-3,Potency,[6],10 µM (active)
same,Potency,[9],7.94 µM (active)
same,Potency,[2],3.98 µM (active)
same,Potency,[7],11.2 µM (active)
same,Potency,[10],8.91 µM (active)
same,Potency,[3],15.1 µM (active)
same,Potency,[5],8.91 µM (active)
CN1CCN(CCC(=O)N2c3ccccc3Sc3ccc(C(F)(F)F)cc32)CC1,Potency,[1],inactive
same,Potency,[2],inactive
same,Potency,[8],inactive
CCN(CC)CCOc1ccccc1C(=O)CCc1ccccc1,Potency,[1],inactive
same,Potency,[7],inactive
same,Potency,[4],inactive
COC(=O)C(c1ccccc1Cl)N1CCc2sccc2C1 (stereo unspecified),Potency,[1],inactive
same,Potency,[10],inactive
same,Potency,[4],inactive
CN1CCN(c2cc3c(cc2F)c(=O)c(C(=O)O)cn3-c2ccc(F)cc2)CC1,Potency,[1],inactive
same,Potency,[7],inactive
same,Potency,[10],inactive
same,Potency,[3],inactive
same,Potency,[4],inactive
same,Potency,[8],inactive
NC1CCN(c2nc3c(cc2F)c(=O)c(C(=O)O)cn3-c2ccc(F)cc2F)C1 (stereo unspecified),Potency,[1],inactive
same,Potency,[7],inactive
same,Potency,[10],inactive
same,Potency,[3],inactive
same,Potency,[8],inactive
Oc1c(Cl)cc(Cl)c(Cl)c1Cc1c(O)c(Cl)cc(Cl)c1Cl,Potency,[9],8.91 µM (active)
same,Potency,[4],8.91 µM (active)
same,Potency,[8],10 µM (active)
same,Potency,[5],11.2 µM (active)
Cc1ccc(-c2ncc(Cl)cc2-c2ccc(S(C)(=O)=O)cc2)cn1,Potency,[2],11.2 µM (active)
CN1CCN(c2c(F)cc3c(=O)c(C(=O)O)cn4c3c2SCC4)CC1,Potency,[1],inactive
same,Potency,[10],inactive
same,Potency,[3],inactive
same,Potency,[4],inactive
same,Potency,[8],inactive
CCCCCCCCCCCCOCCOCCOCCOCCOCCOCCOCCOCCOCCO,Potency,[1],inactive
same,Potency,[3],inactive
same,Potency,[4],inactive
COc1ccc(C(=O)c2ccccc2)c(O)c1,Potency,[1],inactive
same,Potency,[2],inactive
same,Potency,[4],inactive
CCN(CC)CCOc1ccc2c(c1)C(=O)c1cc(OCCN(CC)CC)ccc1-2,Potency,[9],11.2 µM (active)
same,Potency,[3],9.53 µM (active)
same,Potency,[5],5.01 µM (active)
CN1CCN(C2=Nc3ccccc3Sc3ccc(Cl)cc32)CC1,Potency,[1],inactive
same,Potency,[10],inactive
same,Potency,[4],inactive
CN(C)C(=O)Nc1ccc(Cl)c(Cl)c1,Potency,[1],inactive
same,Potency,[2],inactive
same,Potency,[4],3.55 µM (active)
same,Potency,[5],inactive
